Data on ten compounds can be found in PubChem BioAssay (NCI).

Assay in all cases: NCI-60 one-dose screen, 48 h (100 = growth as untreated, 0 = no growth, -100 = all killed)
What all share (conditions): 10 µM unless noted

In experiment [1] the test system is RPMI-8226 leukemia.
Experiment [2] has as its system OVCAR-8 ovarian.
Experiment [3] deals with OVCAR-5 ovarian.
In experiment [4] the test system is OVCAR-4 ovarian.
Experiment [5] has as its system SK-OV-3 ovarian.
Experiment [6] relates to IGROV1 ovarian.
Experiment [7] has as its system OVCAR-3 ovarian.
Experiment [8] relates to HS 578T breast.
Experiment [9] concerns NCI/ADR-RES ovarian.
Experiment [10] has as its system T-47D breast.
Experiment [11] has as its system BT-549 breast.
The subject of experiment [12] is MDA-MB-435 melanoma.
Experiment [13] relates to MCF7 breast.
In experiment [14] the test system is HCT-116 colon.
The subject of experiment [15] is HCC-2998 colon.
The subject of experiment [16] is KM12 colon.
For experiment [17], the system named is SW-620 colon.

Compounds without any hit were thinned out: in the full panel of roughly 83,000, 20% have a hit.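 Treatment: one concentration, 48 hours, 96-well format. Scoring: percent growth, with anything below 10 considered active.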 Values without a mark were called inactive. Active and inactive are the calls of the source.

`O=C(Nc1ccccc1)c1sc(-c2ccccc2)cc1O`: the growth in experiment [1] was 74.4%; in experiment [2], 119%; in [3], 94.2%; in [4], 90.9%; in experiment [5], 106%; in experiment [6], 92.5%. The growth in [7] is 84.1%; in [8], 92%; in experiment [9], 93.4%; in [10], 101%; in experiment [11], 95.8%; in experiment [12], 90%. In addition, the growth in [13] was 78.9%; in [14], 96.5%; in experiment [15], 101%; in experiment [16], 85.1%.

On to `Cc1ncc(C(=O)Nc2ccc(CN3CCN(C)CC3)c(C(F)(F)F)c2)cc1C#Cc1cnc(N)c2ccncc12`, for which the growth is -43.7% (active) in experiment [1]; -35.5% (active) in experiment [2]; -13.6% (active) in [3]; -16.9% (active) in experiment [4]; -42.5% (active) in experiment [6]; -43.6% (active) in experiment [7]. In addition, the growth in experiment [8] is -19% (active); in experiment [9], -25.1% (active); in [10], -37.3% (active); in experiment [11] it was 22.9%; in [17], -59.5% (active); in [13], -72% (active). Also, the growth is -87.6% (active) in experiment [14], -89.3% (active) in experiment [15] and -70% (active) in [16].

As to `Cn1ncc2ccc(-c3nc(-c4ccccc4)[nH]c3-c3n[nH]c(=O)n3C3CC3)cc21`, the growth in [1] was 94%; in experiment [2], 99%; in experiment [3], 98%; in [4], 93.6%; in experiment [7], 107%; in experiment [8] it was 100%. The growth in [9] was 107%; in experiment [10] it was 82.7%; in experiment [11], 106%; in experiment [12], 100%; in experiment [17] it was 100%; in experiment [13], 90.2%. The growth in [14] is 86.3%; in experiment [15], 103%; in [16], 99.2%.

For the compound `COc1ccc(C2=C/C(=C\c3ccc(Cl)cc3)C(=O)N2/N=C/c2ccc(Cl)cc2)cc1`, the growth was 101% in experiment [1]; 83.5% in experiment [2]; 103% in experiment [3]; 79.2% in [4]; 88.6% in experiment [5]; 91.2% in experiment [6]. The growth in experiment [8] is 91.4%; in [9], 104%; in experiment [10], 82.1%; in experiment [11] it was 101%; in experiment [12], 104%; in experiment [17], 98.9%. In addition, the growth in experiment [13] is 84.5%; in experiment [14], 109%; in experiment [15], 108%; in [16], 90.2%.

As for `COc1ccc(OC)c(-c2cn3nc(-c4c[nH]c5ccc(Br)cc45)sc3n2)c1`, the growth is 79.3% in experiment [1]; 25.6% in experiment [2]; 47.9% in [3]; -21.3% (active) in experiment [4]; 80.8% in [5]; 40.6% in experiment [6]. The growth in experiment [7] was 60%; in [8], 43.7%; in [9] it was 32.1%; in experiment [10], 35.2%; in experiment [11] it was 76.2%; in experiment [12], 24%. Besides, the growth in [17] is -3.33% (active); in experiment [13], 12.5%; in [14] it was 13.2%; in experiment [15], 27.2%; in [16], 11%.

On to `CCCCn1sc(=O)n(Cc2ccc(CNC(=O)OCc3ccc4c(Cl)cc(Cl)c(O)c4n3)cc2)c1=O`, for which the growth in experiment [1] was 63%; in [2], 38%; in experiment [3] it was 98.4%; in experiment [4] it was 65.2%; in [5], 88.3%; in experiment [7] it was 66.3%. In addition, the growth in experiment [8] is 82.3%; in experiment [9] it was 9.16% (active); in experiment [10] it was 62.8%; in [11], 81.4%; in [12], 69.6%; in experiment [17], 61%. Also, the growth in [13] is 63.5%; in experiment [14], 46.3%; in [15], 98.7%; in experiment [16], 65.1%.

Regarding `CN(C)c1ccc(/C=C/C(=O)c2ccccc2)cc1`, the growth in experiment [1] is 76.4%; in experiment [2] it was 93.1%; in experiment [3], 113%; in experiment [4], 101%; in [5] it was 96.9%; in experiment [6], 99.2%. Besides, the growth in experiment [7] is 90.2%; in experiment [8], 98.4%; in [9] it was 81.3%; in [10], 68.5%; in [11] it was 81.3%; in [12] it was 28.6%. Moreover, the growth in experiment [17] is 63.5%; in [13], 44.7%; in [14], 67.5%; in [15], 97.5%; in experiment [16], 51.4%.

For `O=c1nc(Nc2nc3ccccc3s2)[nH]c(=O)c2ccccc12`, the growth is 106% in [1]; 103% in [2]; 107% in experiment [3]; 102% in [4]; 64.3% in [5]; 100% in experiment [6]. In addition, the growth in [7] was 109%; in experiment [8] it was 109%; in [9] it was 103%; in experiment [10] it was 78.9%; in experiment [11], 97.5%; in experiment [12] it was 99.9%. Moreover, the growth in experiment [17] is 101%; in [13] it was 92.2%; in [14] it was 103%; in [15] it was 98.4%; in experiment [16] it was 98.5%.

On to `CN1CCN(CCOc2ccc(-c3cnc4c(-c5ccc(C(F)(F)F)cc5)cnn4c3)cc2)CC1`, for which the growth in experiment [1] is 1.38% (active); in experiment [2] it was 27.2%; in [3] it was 79.7%; in [4] it was 57.2%; in experiment [5], 85.6%; in experiment [6], 38.8%. Besides, the growth is -3.51% (active) in experiment [7]; 56% in experiment [8]; 52.8% in experiment [9]; 27.1% in [10]; 11.8% in [12]; -63.1% (active) in [17]. The growth in [13] is 10.3%; in experiment [14] it was -55.3% (active); in experiment [15] it was 33.1%; in experiment [16] it was -28.1% (active).

As to `Cn1ccnc1C(=O)/C=C/c1ccc(C(=O)Nc2ccc(F)cc2)cc1`, the growth was -17.1% (active) in experiment [1]; 18.3% in experiment [2]; 21.4% in [3]; 28.5% in [4]; 59.1% in experiment [5]; 7.02% (active) in [6]. The growth was 10.8% in experiment [7]; 40.9% in [8]; 11.2% in experiment [9]; 23.4% in experiment [10]; -14.9% (active) in experiment [11]; 18.3% in experiment [12]. For the same compound, the growth in [17] was 4.13% (active); in experiment [13], 19%; in [14], -81.5% (active); in experiment [15], -0.654% (active); in [16], 3.4% (active).
